Measurements: PubChem BioAssay (EPA / NIEHS)
Several values for one entry are separate records, joined by “and”; a condition that tells them apart may be missing. Identical values can stand only once. More than one record can exist for a structure, and the calls need not agree. Activity calls are given as the source filed them. Rule for the calls: active = hit-call score of the fitted dose curve at least 0.9, where 1 is the maximum; inactive = score below 0.9.

Assays:
[1] = ATG_GLI_CIS: Attagene CIS-FACTORIAL HepG2 Assay for human Zinc Finger Protein GLI1 (AID 2282945); conditions: HepG2, Attagene cis-factorial reporter mRNA, GLI element; actives raise or lower the signal
In short: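 HepG2 cells transiently transfected with cis-promoter multiplexed reporter units report endogenous transcription factor activity. After 24 h chemical exposure, reporter mRNA was quantified by RT-PCR, 6-FAM labelling, HpaI digestion and capillary electrophoresis, with bidirectional fitting against DMSO.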

[2] = ATG_GRE_CIS: Attagene CIS-FACTORIAL HepG2 Assay for human Glucocorticoid Response Elements (GRE) (AID 2282947); conditions: HepG2 GRE cis-reporter, Attagene multiplex mRNA; actives raise or lower the signal
In short: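 HepG2 cells transiently transfected with multiple cis-promoter reporter units measure endogenous TF activity; 24 h compound exposure. Reporter mRNA quantified by RT-PCR, FAM labelling, HpaI digestion and capillary electrophoresis; bidirectional fit vs DMSO baseline.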

[3] = ATG_ISRE_CIS: Attagene CIS-FACTORIAL HepG2 Assay for human Interferon Regulatory Factor 1 (IRF1) binding to an Interferon-Stimulated Response Element (ISRE) (AID 2282948); conditions: HepG2 ISRE cis-reporter (Attagene), mRNA transcription readout; actives raise or lower the signal
In short: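 Transfected HepG2 (multiple reporter transcription units, cis elements) dosed 24 h. RNA → oligo(dT) RT → PCR → 6-FAM primer extension → HpaI → CE. DMSO = negative control/baseline.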

[4] = ATG_M_32_CIS: Attagene CIS-FACTORIAL HepG2 Assay for M32 Transcription Factor (Internal Marker) (AID 2282949); conditions: HepG2 Attagene cis-factorial M32 reporter, mRNA; actives raise or lower the signal;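 note: background control marker of the multiplexed CIS panel rather than a real target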
In short: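 Internal background marker read-out: RT-PCR/capillary electrophoresis fluorescence of reporter transcripts from transiently transfected HepG2 cells after 24 h chemical exposure. Activity fitted bidirectionally relative to DMSO negative control.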

[5] = ATG_M_06_CIS: Attagene CIS-FACTORIAL HepG2 Assay for M06 Transcription Factor (Internal Marker) (AID 2282950); conditions: HepG2 Attagene CIS-FACTORIAL M06 internal marker reporter; actives raise or lower the signal
In short: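 Terse: HepG2, transient MRTU transfection (FuGene 6), 24 h dosing; total RNA, oligo(dT) RT, PCR, FAM label, HpaI cut, capillary electrophoresis; bidirectional fit vs DMSO baseline; background-control endpoint.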

[6] = molecular target: Hypoxia-inducible factor 1-alpha (Homo sapiens) (UniProt Q16665); assay: ATG_HIF1a_CIS: Attagene CIS-FACTORIAL HepG2 Assay for human Hypoxia Inducible Factor 1 (HIF1A) (AID 2282951); conditions: HepG2 Attagene cis-factorial HIF1a reporter transcription; actives raise or lower the signal
In short: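 Endogenous-TF cis reporter readout, human HepG2 cells, 24 h incubation; mRNA detected via RT-PCR and capillary electrophoresis fluorescence; DMSO-normalised bidirectional fitting.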

[7] = molecular target: Hepatocyte nuclear factor 6 (Homo sapiens) (UniProt Q9UBC0); assay: ATG_HNF6_CIS: Attagene CIS-FACTORIAL HepG2 Assay for human Hepatocyte Nuclear Factor 6 (HNF6) (AID 2282952); conditions: HepG2 Attagene cis-factorial HNF6 reporter transcription; actives raise or lower the signal
In short: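 HepG2 cells transiently transfected with cis-element-driven multiplexed reporter units measuring endogenous transcription factor activity. After 24 h exposure, reporter mRNA quantified by RT-PCR, FAM-labelled fragments and capillary electrophoresis; bidirectional fitting versus DMSO.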

[8] = molecular target: Heat shock factor protein 1 (Homo sapiens) (UniProt Q00613); assay: ATG_HSE_CIS: Attagene CIS-FACTORIAL HepG2 Assay for human Heat Shock Transcription Factor 1 (HSE) (AID 2282953); conditions: HepG2 HSE cis-reporter, Attagene RNA transcription; actives raise or lower the signal
In short: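 Read-out: fluorescence of reporter-specific RT-PCR fragments separated by capillary electrophoresis. HepG2 carrying transfected cis-element reporter units; 24 h dosing; activity fitted in both directions relative to DMSO baseline.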

[9] = ATG_MRE_CIS: Attagene CIS-FACTORIAL HepG2 Assay for human Metal Responsive Element (MRE) (AID 2282954); conditions: HepG2 MRE cis-reporter transcription, Attagene multiplex; actives raise or lower the signal
In short: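 HepG2 cells transiently transfected with multiple cis-element reporter units measure endogenous MTF1-driven transcription. After 24 h compound exposure, reporter mRNA is quantified by RT-PCR with 6-FAM labelling, HpaI digestion and capillary electrophoresis; bidirectional fits versus DMSO.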

[10] = ATG_PBREM_CIS: Attagene CIS-FACTORIAL HepG2 Assay for human Phenobarbital-responsive Enhancer Module (PBREM) (AID 2282955); conditions: HepG2 PBREM cis-reporter, Attagene multiplexed transcription; actives raise or lower the signal
In short: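 Readout: reporter mRNA, fluorescent RT-PCR fragments separated by capillary electrophoresis. System: HepG2 transiently transfected with cis-regulated reporter units. Exposure: 24 h. Analysis: bidirectional, DMSO baseline.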

[11] = molecular target: Paired box protein Pax-6 (Homo sapiens) (UniProt P26367); assay: ATG_Pax6_CIS: Attagene CIS-FACTORIAL HepG2 Assay for human Paired Box 6 (PAX6) (AID 2282956); conditions: HepG2 CIS-FACTORIAL PAX6 reporter transcription, RNA readout; actives raise or lower the signal
In short: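 Transient MRTU transfection of HepG2 → compound exposure 24 h → TriZol RNA, oligo(dT) RT → PCR, 6-FAM primer extension, HpaI cut → capillary electrophoresis; activity fitted both directions against DMSO.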

[12] = ATG_PXRE_CIS: Attagene CIS-FACTORIAL HepG2 Assay for human Pregnane X Receptor Element (PXRE) (AID 2282957); conditions: HepG2 Attagene CIS-FACTORIAL PXRE reporter, mRNA; actives raise or lower the signal
In short: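 HepG2 cells transiently transfected with cis-element-driven multiplexed reporter units; after 24 h chemical exposure, reporter mRNA measured by RT-PCR, 6-FAM labelling, HpaI digestion and capillary electrophoresis. Bidirectional fitting relative to DMSO.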

[13] = ATG_PPRE_CIS: Attagene CIS-FACTORIAL HepG2 Assay for human Peroxisome Proliferator-activated Response Element (PPRE) (AID 2282958); conditions: HepG2 PPRE cis-element reporter, Attagene transcription factor profiling; actives raise or lower the signal
In short: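 After human HepG2 hepatoma cells were transiently transfected with cis-promoter reporter constructs, they were exposed to test chemicals for 24 hours. Reporter RNA was then reverse-transcribed, PCR-amplified, FAM-labeled, HpaI-digested and quantified by capillary electrophoresis.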

[14] = ATG_RORE_CIS: Attagene CIS-FACTORIAL HepG2 Assay for human RAR-related Orphan Receptor Element (RORE) (AID 2282959); conditions: HepG2 Attagene cis-factorial RORE reporter, mRNA; actives raise or lower the signal
In short: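 Measured here: transcript induction of a cis-regulated reporter in HepG2 cells transiently transfected via FuGene 6. After 24 h, RNA was processed by RT-PCR and fluorescent capillary electrophoresis; DMSO defined baseline activity.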

[15] = ATG_Sox_CIS: Attagene CIS-FACTORIAL HepG2 Assay for human SRY-box transcription factor (SOX) (AID 2282960); conditions: HepG2 Attagene cis-factorial SOX reporter, mRNA; actives raise or lower the signal
In short: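 Using transiently transfected HepG2 cells, reporter transcription driven by cis elements was assessed 24 h after dosing. Signal was fluorescence of capillary-separated RT-PCR products, with DMSO defining baseline activity.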

[16] = molecular target: Transcription factor Sp1 (Homo sapiens) (UniProt P08047); assay: ATG_Sp1_CIS: Attagene CIS-FACTORIAL HepG2 Assay for human Specificity Protein 1 (Sp1) (AID 2282961); conditions: HepG2 Sp1 cis-reporter transcription, actives raise or lower the signal
In short: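 After transient transfection of HepG2 cells with cis-promoter reporter units and 24 h chemical treatment, reporter transcripts were quantified by RT-PCR and capillary electrophoresis fluorescence. Gain- and loss-of-signal fitted against DMSO.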

[17] = ATG_SREBP_CIS: Attagene CIS-FACTORIAL HepG2 Assay for human Sterol Regulatory Element Binding (SREBP) (AID 2282962); conditions: HepG2 Attagene cis-factorial SREBP reporter, mRNA; actives raise or lower the signal
In short: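 Transfected HepG2 (cis-regulated reporter library, endogenous TFs) → compound 24 h → total RNA → oligo(dT) RT → reporter-specific PCR → FAM primer extension, HpaI cut → CE fluorescence. Fit bidirectional vs DMSO.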

[18] = molecular target: Signal transducer and activator of transcription 3 (Homo sapiens) (UniProt P40763); assay: ATG_STAT3_CIS: Attagene CIS-FACTORIAL HepG2 Assay for human Signal Transducer and Activator of Transcription 3 (STAT3) (AID 2282963); conditions: HepG2, Attagene cis-factorial STAT3 reporter transcription; actives raise or lower the signal
In short: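 HepG2 cells transiently transfected with cis-element-driven multiple reporter transcription units; after 24 h chemical exposure, reporter mRNA measured by RT-PCR, 6-FAM primer-extension labelling, HpaI digestion and capillary electrophoresis. Bidirectional fitting versus DMSO baseline.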

[19] = ATG_TA_CIS: Attagene CIS-FACTORIAL HepG2 Assay for human TA Basal Promoter (AID 2282964); conditions: HepG2 Attagene CIS-factorial TA basal promoter reporter; actives raise or lower the signal
In short: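 Transfected HepG2, 24 h compound exposure; RNA → RT-PCR → FAM primer extension → HpaI cut → CE fluorescence. Gain/loss-of-signal fitted against DMSO negative control. Background-control readout.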

[20] = ATG_TCF_b_cat_CIS: Attagene CIS-FACTORIAL HepG2 Assay for human T-Cell-Factor with beta-catenin (TCF/b-cat) (AID 2282965); conditions: HepG2 TCF/beta-catenin cis-reporter transcription, actives raise or lower the signal
In short: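 HepG2 cells transiently transfected with multiple cis-promoter-regulated reporter transcription units, so endogenous transcription factor activity is measured. Reporter mRNA read 24 hours after dosing by RT-PCR, fluorescent labelling and capillary electrophoresis; bidirectional fitting against DMSO.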

Measured: AC50

Sequence of Paired box protein Pax-6 (Homo sapiens) (P26367 whole entry, looked up): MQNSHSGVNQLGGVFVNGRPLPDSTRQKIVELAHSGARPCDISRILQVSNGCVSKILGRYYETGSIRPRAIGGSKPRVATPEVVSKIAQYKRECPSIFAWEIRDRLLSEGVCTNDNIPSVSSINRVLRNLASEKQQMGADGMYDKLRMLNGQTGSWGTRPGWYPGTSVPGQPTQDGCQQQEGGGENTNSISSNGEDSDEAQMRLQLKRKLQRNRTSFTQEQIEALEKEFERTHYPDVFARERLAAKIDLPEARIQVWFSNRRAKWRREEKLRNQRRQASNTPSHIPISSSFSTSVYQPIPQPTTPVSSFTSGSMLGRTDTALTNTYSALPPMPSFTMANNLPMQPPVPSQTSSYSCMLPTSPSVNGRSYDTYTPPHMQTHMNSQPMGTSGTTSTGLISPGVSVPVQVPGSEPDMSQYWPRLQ
Sequence of Hypoxia-inducible factor 1-alpha (Homo sapiens) (Q16665 whole entry, looked up): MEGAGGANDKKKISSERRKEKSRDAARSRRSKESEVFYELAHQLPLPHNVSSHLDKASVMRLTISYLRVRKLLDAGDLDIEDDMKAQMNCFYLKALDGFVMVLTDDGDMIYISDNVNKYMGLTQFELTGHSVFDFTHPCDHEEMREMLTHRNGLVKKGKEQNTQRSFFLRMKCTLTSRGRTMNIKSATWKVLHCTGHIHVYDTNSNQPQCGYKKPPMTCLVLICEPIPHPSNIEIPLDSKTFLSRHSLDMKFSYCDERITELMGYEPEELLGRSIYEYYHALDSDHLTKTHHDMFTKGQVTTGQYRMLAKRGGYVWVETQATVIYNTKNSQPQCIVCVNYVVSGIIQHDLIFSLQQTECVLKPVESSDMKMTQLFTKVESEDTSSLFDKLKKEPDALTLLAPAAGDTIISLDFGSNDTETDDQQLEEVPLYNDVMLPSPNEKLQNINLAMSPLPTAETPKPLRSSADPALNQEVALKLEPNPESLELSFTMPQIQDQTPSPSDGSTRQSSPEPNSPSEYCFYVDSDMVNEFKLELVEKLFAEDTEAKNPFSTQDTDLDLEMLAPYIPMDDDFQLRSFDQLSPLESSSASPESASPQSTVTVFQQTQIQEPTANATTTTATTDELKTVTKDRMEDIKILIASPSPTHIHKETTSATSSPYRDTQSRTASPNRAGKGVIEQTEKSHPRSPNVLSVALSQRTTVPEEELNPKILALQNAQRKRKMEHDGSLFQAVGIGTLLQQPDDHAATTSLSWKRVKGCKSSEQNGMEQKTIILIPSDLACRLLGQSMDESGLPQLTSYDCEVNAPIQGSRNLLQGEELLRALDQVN
Sequence of Heat shock factor protein 1 (Homo sapiens) (Q00613 whole entry, looked up, the tested form may be a part): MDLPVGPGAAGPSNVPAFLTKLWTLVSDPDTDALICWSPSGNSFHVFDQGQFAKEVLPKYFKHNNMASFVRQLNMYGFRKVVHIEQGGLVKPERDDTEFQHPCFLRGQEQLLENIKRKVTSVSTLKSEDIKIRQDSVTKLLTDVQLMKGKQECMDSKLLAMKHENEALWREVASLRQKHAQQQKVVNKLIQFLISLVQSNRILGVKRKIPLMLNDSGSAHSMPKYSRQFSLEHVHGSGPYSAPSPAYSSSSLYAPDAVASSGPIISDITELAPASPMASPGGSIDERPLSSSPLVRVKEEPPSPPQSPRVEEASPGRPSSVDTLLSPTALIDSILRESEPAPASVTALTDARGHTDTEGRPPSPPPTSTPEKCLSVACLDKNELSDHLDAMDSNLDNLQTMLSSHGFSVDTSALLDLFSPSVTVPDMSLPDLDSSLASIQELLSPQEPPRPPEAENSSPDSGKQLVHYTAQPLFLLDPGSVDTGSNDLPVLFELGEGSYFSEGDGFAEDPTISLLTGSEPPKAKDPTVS
Sequence of Hepatocyte nuclear factor 6 (Homo sapiens) (Q9UBC0 whole entry, looked up, the tested form may be a part): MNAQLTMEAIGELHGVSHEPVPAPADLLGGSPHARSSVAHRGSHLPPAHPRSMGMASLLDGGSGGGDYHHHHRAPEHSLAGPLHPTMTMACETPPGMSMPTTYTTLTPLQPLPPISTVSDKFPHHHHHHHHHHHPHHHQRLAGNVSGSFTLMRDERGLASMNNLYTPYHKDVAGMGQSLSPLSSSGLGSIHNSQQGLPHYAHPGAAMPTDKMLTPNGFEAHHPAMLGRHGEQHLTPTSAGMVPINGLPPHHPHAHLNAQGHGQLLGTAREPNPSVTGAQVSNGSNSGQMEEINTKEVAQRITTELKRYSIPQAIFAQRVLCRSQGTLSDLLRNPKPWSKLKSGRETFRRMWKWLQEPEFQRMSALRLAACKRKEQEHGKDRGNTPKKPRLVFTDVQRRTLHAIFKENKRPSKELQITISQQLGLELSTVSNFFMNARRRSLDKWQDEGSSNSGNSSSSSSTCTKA
Sequence of Transcription factor Sp1 (Homo sapiens) (P08047 whole entry, looked up): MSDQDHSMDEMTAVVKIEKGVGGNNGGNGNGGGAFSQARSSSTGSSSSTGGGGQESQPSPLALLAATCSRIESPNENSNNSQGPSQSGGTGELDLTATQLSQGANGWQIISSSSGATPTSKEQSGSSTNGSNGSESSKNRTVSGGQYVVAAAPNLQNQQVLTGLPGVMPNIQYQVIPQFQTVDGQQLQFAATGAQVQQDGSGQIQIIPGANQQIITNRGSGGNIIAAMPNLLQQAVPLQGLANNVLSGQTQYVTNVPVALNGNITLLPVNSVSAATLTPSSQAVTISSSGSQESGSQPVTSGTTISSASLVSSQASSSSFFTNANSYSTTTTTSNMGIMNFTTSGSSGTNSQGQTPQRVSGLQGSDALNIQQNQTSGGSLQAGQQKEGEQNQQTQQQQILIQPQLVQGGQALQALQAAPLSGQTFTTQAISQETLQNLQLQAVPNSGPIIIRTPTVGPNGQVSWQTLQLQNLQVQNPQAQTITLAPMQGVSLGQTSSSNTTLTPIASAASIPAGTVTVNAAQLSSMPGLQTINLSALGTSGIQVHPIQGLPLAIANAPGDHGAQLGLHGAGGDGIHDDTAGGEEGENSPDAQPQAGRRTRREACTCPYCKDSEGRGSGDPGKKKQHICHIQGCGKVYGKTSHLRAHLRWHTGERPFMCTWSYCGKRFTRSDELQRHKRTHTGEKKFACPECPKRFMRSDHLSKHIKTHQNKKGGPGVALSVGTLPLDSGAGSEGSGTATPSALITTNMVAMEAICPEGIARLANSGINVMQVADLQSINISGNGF
Sequence of Signal transducer and activator of transcription 3 (Homo sapiens) (P40763 whole entry, looked up): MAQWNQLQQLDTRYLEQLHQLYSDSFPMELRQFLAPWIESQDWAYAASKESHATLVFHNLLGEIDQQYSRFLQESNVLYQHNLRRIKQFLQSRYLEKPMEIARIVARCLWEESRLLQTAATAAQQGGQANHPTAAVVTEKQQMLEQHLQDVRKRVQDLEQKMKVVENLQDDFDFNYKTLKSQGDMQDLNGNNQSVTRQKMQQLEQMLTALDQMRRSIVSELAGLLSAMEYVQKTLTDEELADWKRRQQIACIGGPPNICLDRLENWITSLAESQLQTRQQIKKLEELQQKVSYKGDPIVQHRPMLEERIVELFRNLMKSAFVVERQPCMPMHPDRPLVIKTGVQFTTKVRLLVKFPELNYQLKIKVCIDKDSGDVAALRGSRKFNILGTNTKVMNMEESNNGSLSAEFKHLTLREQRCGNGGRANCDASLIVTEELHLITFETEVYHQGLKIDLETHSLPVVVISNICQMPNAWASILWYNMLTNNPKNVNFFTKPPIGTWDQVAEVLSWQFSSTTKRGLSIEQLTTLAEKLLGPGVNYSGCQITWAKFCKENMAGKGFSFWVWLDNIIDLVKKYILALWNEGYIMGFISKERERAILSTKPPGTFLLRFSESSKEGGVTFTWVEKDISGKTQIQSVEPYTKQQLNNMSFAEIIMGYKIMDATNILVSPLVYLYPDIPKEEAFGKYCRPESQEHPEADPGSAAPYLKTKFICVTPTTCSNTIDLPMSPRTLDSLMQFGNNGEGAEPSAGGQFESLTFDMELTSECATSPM

COc1nn(CSP(=S)(OC)OC)c(=O)s1
active: [10] 50 µM | [12] 15.6 µM
inactive: all other assays above

Oc1cc(Cl)ccc1Oc1ccc(Cl)cc1Cl
active: [2] 11.1 µM | [3] 13.5 µM [middle of 4 runs] | [8] 17.4 µM and 9.05 µM | [9] 15.3 µM [middle of 6 runs] | [10] 2.91 µM and 3.38 µM and 17.3 µM | [11] 13.9 µM and 8.6 µM | [12] 2.98 µM [middle of 7 runs] | [14] 12.7 µM and 15.1 µM and 15.8 µM | [15] 11.1 µM and 10.3 µM | [19] 17.4 µM | [20] 11.1 µM and 19.2 µM and 14.4 µM
inactive: [1] | [2] | [3] | [4] | [5] | [6] | [7] | [8] | [9] | [10] | [11] | [12] | [13] | [14] | [15] | [16] | [17] | [18] | [19] | [20]
